According to PubChem BioAssay (Tox21):
Values joined by “and” are separate entries in the source; they are usually repeats but may differ in a detail not shown here. Equal entries are not always repeated. Inconclusive results are not listed. Where a call stands in place of a potency, no number is given. More than one record can exist for a structure, and the calls need not agree. Active and inactive are the calls of the source. Unless noted, calls come from the whole dose curve.

How the values were obtained:
[1] = Nuclear factor erythroid 2-related factor 2/antioxidant responsive element (Nrf2/ARE) small molecule agonists: qHTS cell viability counter screen in human keratinocytes (AID 1919968; active = well fitted curve in the direction sought with a large enough effect in the repeat runs; an effect the other way counts as inactive or inconclusive; note: nearly all actives have a fitted effect of over 55% in size; note: potency is the fitted concentration of half-maximal effect)
Summary of the method: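 Viability counter-screen: KeratinoSens reporter cells, DMSO-delivered compounds, 23 h at 37 C, CellTiter-Fluor fluorescence.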

[2] = Nuclear factor erythroid 2-related factor 2/antioxidant responsive element (Nrf2/ARE) small molecule agonists: luciferase reporter gene qHTS assay in human keratinocytes (AID 1919969); note: nearly all actives have a fitted effect of over 35% in size; note: potency is the fitted concentration of half-maximal effect
[3] = biological target: Gonadotropin-releasing hormone receptor (Homo sapiens) (UniProt P30968); test: Human gonadotropin-releasing hormone receptor (GnRHR) small molecule agonists, calcium flux assay in GnRHR-HEK293 cells (AID 1920063); note: nearly all actives have a fitted effect of over 35% in size; note: potency is the fitted concentration of half-maximal effect
Chain of Gonadotropin-releasing hormone receptor (Homo sapiens) (P30968 whole entry, looked up): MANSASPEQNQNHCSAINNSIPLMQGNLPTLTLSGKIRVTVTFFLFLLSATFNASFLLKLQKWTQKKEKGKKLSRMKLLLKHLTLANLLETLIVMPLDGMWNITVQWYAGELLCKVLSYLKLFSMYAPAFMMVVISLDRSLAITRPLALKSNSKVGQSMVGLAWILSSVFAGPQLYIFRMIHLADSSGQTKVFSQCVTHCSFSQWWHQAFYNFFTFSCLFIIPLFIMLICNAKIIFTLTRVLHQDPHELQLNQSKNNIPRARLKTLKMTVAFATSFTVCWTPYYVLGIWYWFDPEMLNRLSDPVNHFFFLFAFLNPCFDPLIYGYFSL
Summary of the method: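 Tox21-format agonist screen using human GnRHR-expressing HEK293 cells and a fluorescent calcium dye; kinetic 3-min fluorescence reading after compound addition, 15-point concentration series run in triplicate.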

[4] = biological target: KiSS-1 receptor (Homo sapiens) (UniProt Q969F8); test: Human kisspeptin (KISS1R) small molecule agonists, calcium flux assay in KISS1R-HEK293 cells (AID 1920064; active = well fitted curve in the direction sought with a large enough effect in the repeat runs; an effect the other way counts as inactive or inconclusive)
Chain of KiSS-1 receptor (Homo sapiens) (Q969F8 whole entry, looked up): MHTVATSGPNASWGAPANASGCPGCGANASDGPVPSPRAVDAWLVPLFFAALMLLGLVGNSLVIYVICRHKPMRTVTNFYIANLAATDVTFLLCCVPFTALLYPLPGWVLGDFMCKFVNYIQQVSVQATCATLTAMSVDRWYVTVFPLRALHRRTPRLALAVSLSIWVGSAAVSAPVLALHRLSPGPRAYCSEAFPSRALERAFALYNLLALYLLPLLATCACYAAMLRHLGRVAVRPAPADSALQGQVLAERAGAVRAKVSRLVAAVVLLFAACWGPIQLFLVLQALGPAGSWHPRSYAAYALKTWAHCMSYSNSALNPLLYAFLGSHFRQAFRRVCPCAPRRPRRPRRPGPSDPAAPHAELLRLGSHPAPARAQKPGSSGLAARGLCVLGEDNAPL
Summary of the method: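 Intracellular calcium mobilization in KISS1R-HEK293 cells was recorded by fluorescence (Ex/Em 480/540) for 3 min following compound addition to cells pre-loaded 1 h with calcium dye.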

[5] = G protein-coupled receptor (GPCR) small molecule agonists, calcium flux assay: HEK293 wild type cell line counter screen (AID 1920065)
Summary of the method: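 In this agonist-mode screen, ATP is the positive control and DMSO the vehicle. Cells grow 18 h before a 1 h dye incubation at 37 C; signal is taken at Ex/Em 480/540 over 3 min.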

[6] = p53 small molecule agonists, cell-based qHTS assay with human liver microsomes (AID 1963577)
Summary of the method: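 p53RE-bla reporter cells were pre-incubated 5 h at 37 C, then treated with compounds plus human liver microsomes (0.5 mg/mL final) and NADPH (0.5 mg/mL final) for 16 h at 37 C. Beta-lactamase activity was read by LiveBLAzer fluorescence after 2 h at room temperature.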

[7] = p53 small molecule agonists, cell-based qHTS assay with rat liver microsomes (AID 1963578)
Summary of the method: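 p53RE-bla cells were exposed to compounds together with rat liver microsomes (0.5 mg/mL final) and NADPH (0.5 mg/mL final) for 16 h at 37 C, then read by LiveBLAzer beta-lactamase fluorescence after 2 h at room temperature.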

[8] = p53 small molecule agonists, cell-based qHTS assay with human liver microsomes: qHTS cell viability counter screen (AID 1963579); note: nearly all actives have a fitted effect of over 45% in size; note: potency is the fitted concentration of half-maximal effect
Summary of the method: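 p53RE-bla cells (4,000/well) were pre-incubated 5 h at 37 C, then given compounds in DMSO plus human liver microsomes (0.5 mg/mL final) and NADPH (0.5 mg/mL final) for 16 h at 37 C. Viability was read by CellTiter-Glo luminescence.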

[9] = p53 small molecule agonists, cell-based qHTS assay with rat liver microsomes: qHTS cell viability counter screen (AID 1963580); note: nearly all actives have a fitted effect of over 45% in size; note: potency is the fitted concentration of half-maximal effect
Summary of the method: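 In HCT-116 cells carrying a p53 response element-bla reporter, compounds were metabolically activated in situ by rat liver microsomes with NADPH over 16 h. Cell ATP content then served as the cytotoxicity measure.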

[10] = p53 small molecule agonists, cell-based qHTS assay: qHTS cell viability counter screen (AID 1963581); note: nearly all actives have a fitted effect of over 45% in size; note: potency is the fitted concentration of half-maximal effect
Summary of the method: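 Compounds are pinned onto HCT-116 p53RE-bla cells and left 16 h at 37 C. Following the reporter FRET read, ATP is quantified by CellTiter-Glo luminescence after 30 min at room temperature.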

[11] = p53 small molecule agonists, cell-based qHTS assay (AID 1963582; active = well fitted activation curve with a large enough effect in the signal ratio in the repeat runs, not every such curve was filed as active; the % refers to the signal ratio)
Summary of the method: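 Agonist activity was scored from beta-lactamase FRET fluorescence in p53RE-bla cells treated 16 h at 37 C with compounds in DMSO, substrate incubation being 2 h at room temperature.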

[12] = biological target: 5-hydroxytryptamine receptor 2A (Homo sapiens) (UniProt P28223); test: 5-hydroxytryptamine receptor 2A (HTR2A) small molecule antagonists, cell-based qHTS assay (AID 1963586); note: nearly all actives have a fitted effect of over 45% in size; note: potency is the fitted concentration of half-maximal effect
Chain of 5-hydroxytryptamine receptor 2A (Homo sapiens) (P28223 whole entry, looked up): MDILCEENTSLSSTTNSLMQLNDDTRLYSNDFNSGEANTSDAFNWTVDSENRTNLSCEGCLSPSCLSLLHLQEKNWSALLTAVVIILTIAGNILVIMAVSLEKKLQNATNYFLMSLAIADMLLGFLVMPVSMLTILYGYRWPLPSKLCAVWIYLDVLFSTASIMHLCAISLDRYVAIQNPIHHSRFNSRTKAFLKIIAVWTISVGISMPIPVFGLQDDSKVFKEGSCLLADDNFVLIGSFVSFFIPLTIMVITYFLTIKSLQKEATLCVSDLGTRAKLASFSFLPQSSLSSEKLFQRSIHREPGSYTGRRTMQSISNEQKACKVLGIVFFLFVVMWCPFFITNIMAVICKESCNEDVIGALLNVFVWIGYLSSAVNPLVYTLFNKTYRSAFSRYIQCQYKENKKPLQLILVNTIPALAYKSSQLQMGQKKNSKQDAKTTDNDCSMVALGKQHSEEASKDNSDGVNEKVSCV
Summary of the method: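 Antagonist-mode intracellular calcium assay: DOI (4 nM) added after 5 min compound pre-incubation at room temperature to dye-loaded HTR2A-CHO cells. Fluorescence followed for 3 min, sampled every second.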

[13] = biological target: 5-hydroxytryptamine receptor 2A (Homo sapiens) (UniProt P28223); test: 5-hydroxytryptamine receptor 2A (HTR2A) small molecule agonists, cell-based qHTS assay (AID 1963587); note: nearly all actives have a fitted effect of over 30% in size; note: potency is the fitted concentration of half-maximal effect
Summary of the method: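 HTR2A-CHO cells, plated 18 h at 37 C/5% CO2, dye-loaded 1 h at 37 C; compounds in DMSO added by pin tool (agonist mode). Intracellular calcium flux read as kinetic fluorescence on FDSS over 2 min at 1 s intervals.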

[14] = biological target: Muscarinic acetylcholine receptor M1 (Homo sapiens) (UniProt P11229); test: Cholinergic receptor muscarinic 1 (CHRM1) small molecule antagonists, cell-based qHTS assay (AID 1963588); note: nearly all actives have a fitted effect of over 40% in size; note: potency is the fitted concentration of half-maximal effect
Chain of Muscarinic acetylcholine receptor M1 (Homo sapiens) (P11229 whole entry, looked up): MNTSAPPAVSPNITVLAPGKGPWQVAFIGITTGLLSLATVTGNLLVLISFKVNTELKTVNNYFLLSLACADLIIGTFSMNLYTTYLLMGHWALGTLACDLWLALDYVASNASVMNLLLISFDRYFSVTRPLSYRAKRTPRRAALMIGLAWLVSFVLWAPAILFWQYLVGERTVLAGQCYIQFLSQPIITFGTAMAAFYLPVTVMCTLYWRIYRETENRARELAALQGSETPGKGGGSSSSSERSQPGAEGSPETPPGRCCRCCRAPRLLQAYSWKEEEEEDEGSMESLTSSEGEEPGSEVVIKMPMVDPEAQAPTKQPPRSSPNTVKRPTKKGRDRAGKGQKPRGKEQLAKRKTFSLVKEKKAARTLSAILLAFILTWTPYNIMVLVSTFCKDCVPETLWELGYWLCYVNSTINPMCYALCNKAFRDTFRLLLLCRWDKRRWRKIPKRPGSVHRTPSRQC
Summary of the method: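 CHRM1-CHO calcium-flux assay, antagonist mode. Cells were seeded 18 h, dye-loaded 1 h at 37 C and given compound for 5 min at RT, then acetylcholine was added at 50nM. FDSS fluorescence was read 3 min; 15 concentrations, three runs.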

[15] = biological target: Muscarinic acetylcholine receptor M1 (Homo sapiens) (UniProt P11229); test: Cholinergic receptor muscarinic 1 (CHRM1) small molecule agonists, cell-based qHTS assay (AID 1963589); note: nearly all actives have a fitted effect of over 35% in size
Summary of the method: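 Stable CHRM1-CHO cells (human receptor) were incubated 18 h, dye-loaded for 1 h at 37 C and exposed to test compounds for agonist activity, with calcium-dependent fluorescence followed kinetically.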

[16] = cAMP Responsive Elements (CRE) small molecule antagonists, cell-based qHTS assay (AID 1963591; active = well fitted inhibition curve with a large enough effect in the signal ratio in the repeat runs, not every such curve was filed as active; the % refers to the signal ratio)
Summary of the method: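 qHTS in CRE-bla HEK 293T cells: compound in DMSO, then 0.25 uM NKH477 (final), 3 h at 37 °C/5% CO2; beta-lactamase FRET read-out after 2 h substrate incubation.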

[17] = biological target: Beta-2 adrenergic receptor (Homo sapiens) (UniProt P07550); test: Adrenergic beta2 receptor (ADRB2) small molecule antagonists, cell-based qHTS assay (AID 1963592); note: series mostly up to about 92 µM; nearly all actives have a fitted effect of over 50% in size
Chain of Beta-2 adrenergic receptor (Homo sapiens) (P07550 whole entry, looked up): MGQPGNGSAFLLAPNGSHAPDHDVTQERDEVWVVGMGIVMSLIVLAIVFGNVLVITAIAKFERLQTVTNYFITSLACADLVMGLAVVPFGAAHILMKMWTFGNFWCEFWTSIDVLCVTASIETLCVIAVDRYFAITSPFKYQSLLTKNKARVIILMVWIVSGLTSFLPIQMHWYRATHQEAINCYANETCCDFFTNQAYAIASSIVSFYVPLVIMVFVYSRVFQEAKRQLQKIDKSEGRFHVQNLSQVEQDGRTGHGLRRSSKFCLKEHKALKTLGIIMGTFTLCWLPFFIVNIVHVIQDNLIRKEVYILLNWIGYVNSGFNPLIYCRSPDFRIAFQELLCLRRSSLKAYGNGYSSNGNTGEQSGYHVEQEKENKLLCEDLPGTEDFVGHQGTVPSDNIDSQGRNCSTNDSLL
Summary of the method: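 Cells (CHO, stable ADRB2 overexpression) incubated 18-20hr at 37C; compounds added from DMSO; agonist mix (1nM isoproterenol, 100uM IBMX, 25uM Ro-20-1724) added; 0.5hr RT; d2-cAMP and anti-cAMP-cryptate added; 1hr RT; 665/615 nm read.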

[18] = biological target: D(2) dopamine receptor (Homo sapiens) (UniProt P14416); test: Dopamine D2 receptor (DRD2) small molecule agonists, cell-based qHTS assay (AID 1963594); note: nearly all actives have a fitted effect of over 35% in size
Chain of D(2) dopamine receptor (Homo sapiens) (P14416 whole entry, looked up): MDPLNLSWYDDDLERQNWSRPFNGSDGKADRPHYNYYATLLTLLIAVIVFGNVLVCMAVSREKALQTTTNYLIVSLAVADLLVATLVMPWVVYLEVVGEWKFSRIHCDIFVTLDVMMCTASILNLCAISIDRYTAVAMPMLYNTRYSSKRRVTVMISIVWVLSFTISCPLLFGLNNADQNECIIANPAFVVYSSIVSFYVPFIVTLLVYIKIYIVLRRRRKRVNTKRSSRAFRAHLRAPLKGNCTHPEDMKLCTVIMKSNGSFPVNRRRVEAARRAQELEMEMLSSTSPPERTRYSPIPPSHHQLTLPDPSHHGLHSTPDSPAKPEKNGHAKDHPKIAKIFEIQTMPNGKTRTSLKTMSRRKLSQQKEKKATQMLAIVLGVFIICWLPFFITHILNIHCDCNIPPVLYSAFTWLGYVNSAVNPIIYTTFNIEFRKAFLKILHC
Summary of the method: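 HEK293 cells stably expressing DRD2 were cultured 24 h at 37 C, then given Ro20-1724 (0.1 mM final) and compounds for 10 min at room temperature. NKH477 (200nM) was then added for 30 min. cAMP was read by HTRF.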

[19] = cAMP Responsive Elements (CRE) small molecule agonists, cell-based qHTS assay (AID 1963590)
Summary of the method: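 FRET-based beta-lactamase readout (LiveBLAzer B/G, 2 h RT) quantified CRE activation in HEK 293T CRE-bla cells after 3 h treatment with DMSO-dissolved compounds.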

[20] = biological target: D(2) dopamine receptor (Homo sapiens) (UniProt P14416); test: Dopamine D2 receptor (DRD2) small molecule antagonists, cell-based qHTS assay (AID 1963595; active = well fitted inhibition curve with a large enough effect in the signal ratio in the repeat runs, with a control signal flat; the % refers to the signal ratio; note: potency is the fitted concentration of half-maximal effect)
Summary of the method: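 Antagonist mode in DRD2-HEK293 cells: after compound addition with 0.1 mM Ro20-1724, cells received quinpirole (12 nM) and NKH477 (200 nM) for 30 min at room temperature; HTRF cAMP read after 1 h detection.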

Compound	Potency [1]	Potency [2]	Potency [3]	Potency [4]	Potency [5]	Potency [6]	Potency [7]	Potency [8]	Potency [9]	Potency [10]	Potency [11]	Potency [12]	Potency [13]	Potency [14]	Potency [15]	Potency [16]	Potency [17]	Potency [18]	Potency [19]	Potency [20]
CC(Cl)C(=O)O (stereo unspecified)	inactive	inactive	inactive	inactive	inactive	inactive	inactive	inactive	inactive	inactive	inactive	inactive	inactive	inactive	inactive	inactive	inactive	inactive	–	–
CC1(C)C(C=C(Cl)Cl)C1C(=O)OC(C#N)c1ccc(F)c(Oc2ccccc2)c1 (stereo unspecified)	inactive	inactive	inactive	inactive	inactive	inactive	inactive	inactive	inactive	inactive	inactive	inactive	inactive	inactive	inactive	–	inactive	inactive	inactive	inactive
CCC(C)C(C)(COC(N)=O)COC(N)=O (stereo unspecified)	inactive	inactive	inactive	inactive	inactive	inactive	inactive	inactive	inactive	inactive	inactive	inactive	inactive	inactive	inactive	–	–	inactive	inactive	inactive
CCCC(C)(COC(N)=O)COC(N)=O	inactive	inactive	inactive	inactive	inactive	inactive	inactive	inactive	inactive	inactive	inactive	inactive	inactive	19.9 nM (active)	inactive	inactive	–	inactive	inactive	inactive
COC(=O)Nc1cccc(OC(=O)Nc2cccc(C)c2)c1	inactive	13.7 µM (active) and inactive	inactive	inactive	inactive	inactive	inactive	inactive	inactive	inactive	inactive	inactive	inactive	inactive	inactive	inactive	–	–	inactive	inactive
NCCc1ccc(O)cc1	inactive	29.8 µM (active)	inactive	inactive	inactive	inactive	inactive	inactive	inactive	inactive	inactive	4.17 µM (active) and inactive	5.45 µM (active) and 8.49 µM (active)	inactive	inactive	–	inactive	inactive	inactive	inactive
CCC(=O)OC1(c2ccccc2)CCN(C)CC1	inactive	inactive	inactive	inactive	inactive	inactive	inactive	inactive	inactive	inactive	inactive	inactive	inactive	inactive	–	inactive	inactive	inactive	inactive	inactive
Nc1ccccc1C(=O)OCCc1ccccc1	inactive	488 nM (active) and inactive	inactive	inactive	inactive	inactive	inactive	inactive	inactive	inactive	inactive	inactive	inactive	inactive	inactive	–	inactive	inactive	–	inactive
CCCCCCCCCCCC[N+](C)(C)CCOc1ccccc1	27.3 µM (active)	inactive	38.9 µM (active) and 16.9 µM (active)	inactive	inactive	inactive	inactive	45.8 µM (active) and inactive	45.8 µM (active) and inactive	45.8 µM (active) and inactive	inactive	133 nM (active) and 46 nM (active)	43.7 µM (active)	748 nM (active) and inactive	inactive	–	inactive	inactive	–	48.6 µM (active)
Cl/C=C/Cl	inactive	inactive	inactive	inactive	inactive	inactive	inactive	inactive	inactive	inactive	inactive	inactive	inactive	inactive	–	inactive	inactive	inactive	–	inactive
CN(CCO)CCO	inactive	inactive	inactive	inactive	inactive	inactive	inactive	inactive	inactive	inactive	inactive	inactive	inactive	inactive	–	inactive	inactive	inactive	inactive	–
C[C@]12CCC(=O)C(O)=C1CC[C@@H]1[C@@H]2CC[C@]2(C)C(=O)CC[C@@H]12	inactive	inactive	inactive	inactive	inactive	inactive	inactive	inactive	inactive	inactive	inactive	inactive	inactive	inactive	inactive	–	inactive	–	–	inactive
ClCCN1CCCC1	inactive	inactive	inactive	inactive	inactive	inactive	inactive	inactive	inactive	inactive	inactive	inactive	inactive	–	inactive	inactive	inactive	inactive	inactive	inactive
O=[N+]([O-])c1cccc(O)c1	inactive	inactive	inactive	inactive	inactive	inactive	inactive	inactive	inactive	inactive	inactive	inactive	inactive	inactive	inactive	inactive	inactive	inactive	–	inactive
Clc1ccc(C(Cl)(Cl)Cl)cc1	inactive	inactive	inactive	inactive	inactive	inactive	inactive	inactive	inactive	inactive	inactive	inactive	inactive	inactive	–	inactive	inactive	inactive	inactive	inactive
